The source of these data is article doi:10.1101/2024.03.05.583629.

This experiment deals with pT7_6His-AlfaTag-HOXD13 (human, UniProt P35453 263-343). Nature of the experiment: PADIT-seq. Particulars: dsDNA, one strand shown.
Chain of pT7_6His-AlfaTag-HOXD13 (P35453 263-343): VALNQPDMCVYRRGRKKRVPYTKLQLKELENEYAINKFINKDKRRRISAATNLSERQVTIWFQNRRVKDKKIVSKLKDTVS
With “CTCGAGGATATCAAGATCTGGCCTCGGCCGCCCATTAGGAACCTCTAGCTAGCCGACTCACTATAGGGATAATCGCCCTGAGCAAAGACC”, the binding signal is -0.218 ± 0.102 log2FC.

In turn, “CTCGAGGATATCAAGATCTGGCCTCGGCTTTTTAATCGGAACCTCTAGCTAGCCGACTCACTATAGGGATAATCGCCCTGAGCAAAGACC” yielded a binding signal of 1.1 ± 0.0911 log2FC.

The sequence “CTCGAGGATATCAAGATCTGGCCTCGGCTTACCACGCGGAACCTCTAGCTAGCCGACTCACTATAGGGATAATCGCCCTGAGCAAAGACC” gave a binding signal of -1.03 ± 0.114 log2FC.

Turning to “CTCGAGGATATCAAGATCTGGCCTCGGCGCGATAGCGGGAACCTCTAGCTAGCCGACTCACTATAGGGATAATCGCCCTGAGCAAAGACC”, the binding signal is -0.758 ± 0.131 log2FC.

Consider “CTCGAGGATATCAAGATCTGGCCTCGGCTAACTAAAAGGAACCTCTAGCTAGCCGACTCACTATAGGGATAATCGCCCTGAGCAAAGACC”, for which the binding signal is -0.24 ± 0.119 log2FC.

In turn, “CTCGAGGATATCAAGATCTGGCCTCGGCGTTTTAATTGGAACCTCTAGCTAGCCGACTCACTATAGGGATAATCGCCCTGAGCAAAGACC” had a binding signal of 2.42 ± 0.0771 log2FC.

“CTCGAGGATATCAAGATCTGGCCTCGGCGTTTTATGAGGAACCTCTAGCTAGCCGACTCACTATAGGGATAATCGCCCTGAGCAAAGACC” had a binding signal of 3.28 ± 0.127 log2FC.

Take “CTCGAGGATATCAAGATCTGGCCTCGGCTCTTTAAAAGGAACCTCTAGCTAGCCGACTCACTATAGGGATAATCGCCCTGAGCAAAGACC”: the binding signal came to 2.42 ± 0.0868 log2FC.

“CTCGAGGATATCAAGATCTGGCCTCGGCACTTGGGCGGGAACCTCTAGCTAGCCGACTCACTATAGGGATAATCGCCCTGAGCAAAGACC” registered a binding signal of -1.04 ± 0.114 log2FC.

In the case of “CTCGAGGATATCAAGATCTGGCCTCGGCTGACTAAAAGGAACCTCTAGCTAGCCGACTCACTATAGGGATAATCGCCCTGAGCAAAGACC”, the binding signal is -0.535 ± 0.11 log2FC.
